Laboratory results reported in PubChem BioAssay (NCATS).
Results filed as inconclusive are left out. Calls of active or inactive are those of the source. Unless noted, calls follow the shape of the dose curve; as a rule, active = well fitted curve in the direction sought with a large enough effect; inconclusive = small, poorly fitted or top-dose-only effect, or another doubt; inactive = no such curve, though single readings can be large; an effect the other way counts as inactive or inconclusive.

Columns and labels:
[1] = AP1 Signaling Pathway (AID 357; active = well fitted curve in either direction with a large enough effect, not every such curve was filed as active;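 also: ME-180 reporter cells stimulated with EGF at its EC50 level; % is scaled to controls: 0 for no effect and ±100 for the full control effect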); settings: ME-180 (cervical carcinoma) AP-1-bla reporter, EGF-induced, beta-lactamase ratio, 5 h; at 7.69 µM (top of the series) unless noted
In short: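 Titration-series screen for positive or negative modulators of EC50 EGF-induced signaling in ME-180 cells carrying an AP-1-driven beta-lactamase reporter. After 5 hours at 37 degrees Celsius, CCF4 460nm/530nm emission ratio gave %Activity; AC50 values derived.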

[2] = biological target: Cytochrome P450 1A2 (Homo sapiens) (UniProt P05177); assay: p450-cyp1a2 (AID 410; calls by dose curve; also: potency is read from the fitted curve at half-maximal effect)
Sequence of Cytochrome P450 1A2 (Homo sapiens) (P05177 whole entry, looked up): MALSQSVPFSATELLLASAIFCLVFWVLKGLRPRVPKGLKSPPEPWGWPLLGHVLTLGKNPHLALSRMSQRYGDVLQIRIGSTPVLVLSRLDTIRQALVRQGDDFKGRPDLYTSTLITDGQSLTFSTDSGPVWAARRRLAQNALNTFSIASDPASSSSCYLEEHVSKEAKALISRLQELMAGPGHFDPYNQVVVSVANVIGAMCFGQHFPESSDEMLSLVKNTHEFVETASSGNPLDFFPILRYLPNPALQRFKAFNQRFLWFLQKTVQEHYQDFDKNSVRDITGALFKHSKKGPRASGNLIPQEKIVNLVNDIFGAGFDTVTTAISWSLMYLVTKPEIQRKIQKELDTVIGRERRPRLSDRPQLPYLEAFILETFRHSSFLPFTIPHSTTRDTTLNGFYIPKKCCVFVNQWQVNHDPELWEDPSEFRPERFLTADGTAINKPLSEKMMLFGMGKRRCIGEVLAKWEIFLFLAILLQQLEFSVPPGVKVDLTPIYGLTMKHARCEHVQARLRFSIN
In short: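 O-Demethylation of luciferin 6' methyl ether by human CYP1A2 is monitored as luciferase luminescence. Substrate sits at Km (100uM); enzyme is 20nM. Values are scaled to 57 uM furafylline as maximal inhibition.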

[3] = NFAT Signaling Pathway (AID 444; active = well fitted curve in either direction with a large enough effect, not every such curve was filed as active;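 also: carbachol stimulus at about its EC50 of 1 µM final; % is scaled to controls: 0 for no effect and ±100 for the full control effect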); settings: Jurkat NFAT-bla M1, carbachol, beta-lactamase ratio, 5 h; at 7.69 µM (top of the series) unless noted
In short: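 Read-out: CCF4 FRET ratio (460 nm/530 nm) after 1 h RT dye loading, used for %activity and AC50 from titration series. Cells: Jurkat NFAT-β-lactamase/M1 line, treated with compound plus 1 uM carbachol for 5 h, 37 °C.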

[4] = biological target: Glucocorticoid receptor (Homo sapiens) (UniProt P04150); assay: GR-GFP Redistribution (AID 450;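 active = compounds whose dose series gives a full or clear partial fitted curve of increased nuclear translocation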; also: potency is read from the fitted curve at half-maximal effect); settings: U2OS GR-GFP nuclear translocation, laser cytometry, 2 h
Sequence of Glucocorticoid receptor (Homo sapiens) (P04150 whole entry, looked up, the tested form may be a part): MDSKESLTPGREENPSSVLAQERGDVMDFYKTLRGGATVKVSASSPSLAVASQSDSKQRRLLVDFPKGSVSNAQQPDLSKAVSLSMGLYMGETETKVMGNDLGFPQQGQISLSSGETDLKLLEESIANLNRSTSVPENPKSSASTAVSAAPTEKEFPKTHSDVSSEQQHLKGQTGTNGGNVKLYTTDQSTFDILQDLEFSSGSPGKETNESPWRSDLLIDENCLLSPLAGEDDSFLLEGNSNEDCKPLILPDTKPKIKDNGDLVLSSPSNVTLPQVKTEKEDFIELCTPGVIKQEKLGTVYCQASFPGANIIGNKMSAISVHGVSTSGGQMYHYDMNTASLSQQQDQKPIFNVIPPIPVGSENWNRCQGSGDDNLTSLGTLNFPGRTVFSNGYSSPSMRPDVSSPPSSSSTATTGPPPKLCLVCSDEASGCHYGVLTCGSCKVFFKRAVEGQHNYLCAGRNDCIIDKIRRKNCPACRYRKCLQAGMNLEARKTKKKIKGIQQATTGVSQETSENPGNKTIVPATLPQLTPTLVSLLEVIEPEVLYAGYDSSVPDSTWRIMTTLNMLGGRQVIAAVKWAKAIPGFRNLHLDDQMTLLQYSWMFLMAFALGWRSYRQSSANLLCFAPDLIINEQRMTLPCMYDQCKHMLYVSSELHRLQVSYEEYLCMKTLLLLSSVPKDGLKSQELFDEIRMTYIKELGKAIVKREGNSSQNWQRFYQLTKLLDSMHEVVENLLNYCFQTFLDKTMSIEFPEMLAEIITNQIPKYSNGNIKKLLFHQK

[5] = biological target: Glucocorticoid receptor (Homo sapiens) (UniProt P04150); assay: GR-EFC Redistribution (AID 451; calls by dose curve; also: potency is read from the fitted curve at half-maximal effect); settings: CHO-K1 GR-EFC translocation, beta-gal luminescence, 2 h
In short: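 Translocation of GR-ED fusion to nuclear EA restores b-gal, read by luminescence after 1 h room-temperature detection. Engineered CHO-K1 biosensor cells, 1,000/well, exposed 2 h at 37 C to titrations up to 46 uM final.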

[6] = biological target: Mitogen-activated protein kinase 10 (Mus musculus) (UniProt Q61831); assay: JNK3 AlphaScreen Assay (AID 530; active = well fitted curve in either direction with a large enough effect, not every such curve was filed as active;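 also: kinase came from lysate of stimulated human HepG2 cells; signal reports phosphorylation of biotinylated GST-cJun 1-79 at Ser73 with 10 µM ATP; % is scaled to controls: 0 for no effect and ±100 for the full control effect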)
In short: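 qHTS titrations with 15 min compound pre-incubation before adding ATP (10 uM final). Read-out: AlphaScreen of Ser73-phosphorylated biotin-GST-cJun using HepG2 lysate JNK3 activated by IL-1β and TNFα.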

[7] = biological target: 3',5'-cyclic-AMP phosphodiesterase 4B (Homo sapiens) (UniProt Q07343); assay: qHTS Assay for Inhibitors of PDE-IV (AID 607; active = well fitted activation curve with a large enough effect in the main read-out, with a control signal flat, not every such curve was filed as active; also: % of control where 0% means no effect)
In short: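 The readout is membrane depolarisation from a cAMP-sensing CNG channel, detected with a potential dye at ex 535/em 590. Cells were HEK293-derived (endogenous PDE-IV) at 1000 cells/well, titrated up to 22.9 uM final.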

[8] = biological target: Guanine nucleotide-binding protein G(i) subunit alpha-1 (Homo sapiens) (UniProt P63096); assay: qHTS Assay for Inhibitors of RGS12 GoLoco Motif Activity (Green Fluorophore) (AID 879);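 also: 0% = labeled peptide with Gαi1 and full inhibition = labeled peptide alone without protein; negative values mean loss of peptide binding seen as reduced polarization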
In short: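 A drop in FITC polarization marked displacement of the FITC-tagged RGS12 GoLoco peptide (10 nM) from Gαi1 (50 nM). Compounds were incubated 10 min at room temperature in Tris pH 7.5 buffer containing 150 mM NaCl, 0.1 mM GDP and 0.05% NP40; unlabeled peptide titration served as control.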

[9] = biological target: Cytochrome P450 2C9 (Homo sapiens) (UniProt P11712); assay: qHTS Assay for Inhibitors and Substrates of Cytochrome P450 2C9 (AID 883); also: potency is read from the fitted curve at half-maximal effect; nearly all actives have a fitted effect of over 60% in size
In short: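 Turnover of Luciferin-H (100uM, KM) by 10nM human CYP2C9 was measured over 60 min at 37C with NADPH regeneration; inhibitors and some substrates reduce luminescence. Data normalized to sulphaphenazole 57uM.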

[10] = biological target: Cytochrome P450 3A4 (Homo sapiens) (UniProt P08684); assay: qHTS Assay for Inhibitors and Substrates of Cytochrome P450 3A4 (AID 884); also: potency is read from the fitted curve at half-maximal effect; nearly all actives have a fitted effect of over 50% in size
Sequence of Cytochrome P450 3A4 (Homo sapiens) (P08684 whole entry, looked up): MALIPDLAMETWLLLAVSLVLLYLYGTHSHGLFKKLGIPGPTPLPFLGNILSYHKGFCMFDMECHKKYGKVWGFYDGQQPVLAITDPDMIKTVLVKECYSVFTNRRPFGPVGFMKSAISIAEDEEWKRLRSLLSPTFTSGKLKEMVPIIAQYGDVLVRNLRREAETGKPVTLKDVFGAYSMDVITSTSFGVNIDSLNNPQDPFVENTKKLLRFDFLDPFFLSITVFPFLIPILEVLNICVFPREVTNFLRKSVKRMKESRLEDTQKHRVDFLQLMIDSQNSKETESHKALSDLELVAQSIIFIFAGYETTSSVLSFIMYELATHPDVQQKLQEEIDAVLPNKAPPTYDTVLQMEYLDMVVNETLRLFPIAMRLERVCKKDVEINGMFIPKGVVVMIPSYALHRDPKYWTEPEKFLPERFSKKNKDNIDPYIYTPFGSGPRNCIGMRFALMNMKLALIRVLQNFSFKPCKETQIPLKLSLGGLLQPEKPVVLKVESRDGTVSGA
In short: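 Luminescent readout of luciferin produced by CYP3A4 (20 nM) dealkylation of Luciferin-PPXE, 25 uM (its KM). NADPH-driven reaction ran 60 min at RT after 10 min compound preincubation; data scaled to 57 uM ketoconazole as 100% inhibition.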

[11] = biological target: Cytochrome P450 3A4 (Homo sapiens) (UniProt P08684); assay: qHTS Assay for Activators of Cytochrome P450 3A4 (AID 885); also: nearly all actives have a fitted effect of over 65% in size
In short: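 Activators are scored by enhanced luminescence from CYP3A4 conversion of luciferin-PPXE (25uM, equal to KM) to luciferin, after 60 min at RT with an NADPH-regenerating system.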

[12] = biological target: Cytochrome P450 2C19 (Homo sapiens) (UniProt P33261); assay: qHTS Assay for Inhibitors and Substrates of Cytochrome P450 2C19 (AID 899); also: potency is read from the fitted curve at half-maximal effect; nearly all actives have a fitted effect of over 60% in size
In short: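 Reactions contain 5nM enzyme, 10uM Luciferin-H EGE (KM) and 50mM KPO4; compound preincubates 10 min at 37C, NADPH regeneration starts turnover for 60 min. Luminescence after detection reagent gives activity.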

[13] = qHTS Assay for Identification of Small Molecule Agonists for Thrombopoietin (TPO) Signaling Pathway (AID 917); also: % is scaled to controls: 0 for no effect and ±100 for the full control effect
In short: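 Luciferase reporter (Glycoprotein IIb promoter) in IL-3-deprived Ba/F3 cells carrying human TPO receptor; compounds co-added with 26 pM TPO, incubated 24 h, 37 C. Steadylite luminescence measured after 10 min.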

[14] = biological target: Muscarinic acetylcholine receptor M1 (Rattus norvegicus) (UniProt P08482); assay: qHTS Assay for Antagonists of Acetylcholine Muscarinic M1 Receptor: Kinetic Measurement of Intracellular Calcium Response (AID 943);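 also: Fluo-4 calcium signal as peak divided by basal fluorescence over 4 min; nearly all actives have a fitted effect of over 75% in size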
Sequence of Muscarinic acetylcholine receptor M1 (Rattus norvegicus) (P08482 whole entry, looked up): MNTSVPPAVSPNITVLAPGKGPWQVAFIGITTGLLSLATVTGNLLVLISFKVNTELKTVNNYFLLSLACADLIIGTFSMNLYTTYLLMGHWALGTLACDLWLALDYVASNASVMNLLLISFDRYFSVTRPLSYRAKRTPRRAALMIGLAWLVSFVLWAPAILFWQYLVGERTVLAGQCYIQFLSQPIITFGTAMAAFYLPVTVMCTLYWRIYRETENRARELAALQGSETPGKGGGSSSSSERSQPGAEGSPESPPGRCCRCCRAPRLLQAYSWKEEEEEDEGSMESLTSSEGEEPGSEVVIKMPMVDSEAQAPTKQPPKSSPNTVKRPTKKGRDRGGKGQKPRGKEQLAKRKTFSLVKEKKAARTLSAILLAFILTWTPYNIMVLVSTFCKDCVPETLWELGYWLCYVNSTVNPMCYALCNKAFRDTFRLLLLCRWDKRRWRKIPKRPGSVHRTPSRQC
In short: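 Antagonism is measured as inhibition of the carbachol-evoked calcium rise in CHO cells transfected with rat M1. Cells are dye-loaded, exposed to compound for 10 min, then stimulated with 100 nM carbachol (EC80).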

[15] = biological target: Muscarinic acetylcholine receptor M1 (Rattus norvegicus) (UniProt P08482); assay: qHTS Assay for Antagonists of Acetylcholine Muscarinic M1 Receptor: Measurement of IP-One Response (AID 944); also: nearly all actives have a fitted effect of over 75% in size
In short: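 Antagonist mode with rat M1 receptor transfected into CHO cells. Compound is added first for 10 min, carbachol at its EC80 follows for 30 min, and lysis reagents then allow TR-FRET detection of accumulated IP1.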

[16] = biological target: Pyruvate kinase (Leishmania mexicana) (UniProt Q27686); assay: qHTS Validation Assay for Inhibitors of Leishmania Mexicana Pyruvate Kinase (AID 945);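 also: 0% = DMSO only neutral control wells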
Sequence of Pyruvate kinase (Leishmania mexicana) (Q27686 2-499 E452W): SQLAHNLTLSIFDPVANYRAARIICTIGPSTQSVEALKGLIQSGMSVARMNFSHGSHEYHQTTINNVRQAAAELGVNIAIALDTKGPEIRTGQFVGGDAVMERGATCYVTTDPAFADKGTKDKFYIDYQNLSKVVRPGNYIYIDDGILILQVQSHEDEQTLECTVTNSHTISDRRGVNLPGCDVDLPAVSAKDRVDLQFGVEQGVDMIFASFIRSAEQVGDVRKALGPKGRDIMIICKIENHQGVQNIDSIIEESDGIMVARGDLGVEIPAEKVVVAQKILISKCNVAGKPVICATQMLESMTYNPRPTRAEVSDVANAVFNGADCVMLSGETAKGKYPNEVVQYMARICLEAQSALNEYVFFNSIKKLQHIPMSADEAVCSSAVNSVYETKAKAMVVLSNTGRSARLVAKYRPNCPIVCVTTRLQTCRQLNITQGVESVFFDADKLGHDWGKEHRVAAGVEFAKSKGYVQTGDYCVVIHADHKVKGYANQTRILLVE
In short: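 Pyruvate kinase activity of E451W LmPYK (0.2 nM) was followed as ATP output after 1 h at room temperature with 0.5 mM PEP and 0.1 mM ADP, detected by PKLight luminescence.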

[17] = biological target: Pyruvate kinase PKM (Homo sapiens) (UniProt P14618); assay: qHTS Assay for Activators of Human Muscle Pyruvate Kinase (AID 954; active = well fitted curve in the direction sought with a large enough effect, not every such curve was filed as active;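 also: 0% = uninhibited enzyme and -100% = no enzyme or full thiadiazolimine inhibition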)
In short: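 PKM2, human, >95% pure, 0.1 nM; PEP 0.5 mM (Km), ADP 0.1 mM; 50 mM imidazole pH 7.2, 50 mM KCl, 0.01% Tween 20, 0.05% BSA; 1 h RT; luciferase luminescence readout.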

[18] = biological target: Alpha-galactosidase A (Homo sapiens) (UniProt P06280); assay: Counterscreen for Glucocerebrosidase Inhibitors: qHTS Assay for Human alpha-Galactosidase at pH 4.5 (AID 992); also: 0% is about no effect
Sequence of Alpha-galactosidase A (Homo sapiens) (P06280 whole entry, looked up): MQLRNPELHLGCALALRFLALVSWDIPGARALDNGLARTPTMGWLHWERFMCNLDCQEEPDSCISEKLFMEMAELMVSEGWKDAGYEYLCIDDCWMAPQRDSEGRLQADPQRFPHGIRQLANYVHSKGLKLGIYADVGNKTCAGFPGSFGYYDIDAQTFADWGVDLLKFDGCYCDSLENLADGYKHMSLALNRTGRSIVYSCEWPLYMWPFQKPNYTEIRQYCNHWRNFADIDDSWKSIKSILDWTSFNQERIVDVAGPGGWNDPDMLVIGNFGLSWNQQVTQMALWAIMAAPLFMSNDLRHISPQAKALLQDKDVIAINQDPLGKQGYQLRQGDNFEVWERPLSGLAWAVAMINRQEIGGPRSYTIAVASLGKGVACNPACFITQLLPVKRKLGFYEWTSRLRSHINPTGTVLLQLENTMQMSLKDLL
In short: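 Fluorogenic 4-MU alpha-D-galactoside (80 uM) hydrolysis, 2 nM enzyme, pH 4.5 citrate buffer + 0.005% Tween-20; 20 min RT; NaOH/glycine pH 10 stop; Ex365/Em440. Compounds titrated 0.7 nM–77 uM; Hill-equation AC50.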

[19] = biological target: alpha-glucosidase (Oryza sativa, rice) (UniProt Q653V4); assay: Counterscreen for Glucocerebrosidase Inhibitors: qHTS Assay for Rice alpha-Glucosidase at pH 5.0 (AID 997);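 also: 0% = full activity with enzyme and -100% = basal without enzyme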
In short: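 Endpoint fluorogenic assay at pH 5.0: compounds (0.7 nM to 77 uM) titrated against 4 nM rice enzyme and 400 uM 4-MU-alpha-glucoside for 20 min at room temperature; NaOH/glycine stop, read ex 365/em 440 nm, Hill-fitted AC50.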

[20] = Validation of Assay for Modulators of Lamin A Splicing (AID 1459; active = well fitted curve in the direction sought with a large enough effect in the signal ratio; the % refers to the signal ratio;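 also: cells exposed to compound for two days before reading; 0% is about no effect; ratio rise marks activators and ratio drop marks inhibitors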)
In short: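 Splicing correction read as GFP (500-530 nm) over DsRed2 (575-640 nm) object intensity after 48 h compound exposure of reporter HeLa S3 clones (600 cells/well, 2% FBS medium); ancitabine and cycloheximide titrations, 0.5% DMSO as vehicle.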

[21] = Counterscreen for APE1 Inhibitors: Fluorescent Dye Displacement Validation Assay (AID 1707);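 also: plate controls were ThO with dsDNA and no compound for no effect and ThO without dsDNA for full effect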
In short: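 Endpoint fluorescence read at 480 nm excitation / 540 nm emission; DNA-binding compounds lower signal by displacing 250 nM Thiazole Orange from 50 nM dsDNA containing a tetrahydrofuran abasic site, Tris-HCl pH7.5 buffer with NaCl and MgCl2.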

[22] = biological target: Endonuclease 4 (Escherichia coli (strain K12)) (UniProt P0A6C1); assay: Counterscreen for APE1 Inhibitors: qHTS Validation Assay for Inhibitors of Endonuclease IV (AID 1708); also: % is scaled to controls: 0 for no effect and ±100 for the full control effect
In short: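 Incision of a double-stranded 50 nM TAMRA/BHQ-2 abasic substrate was followed kinetically (525/598 nm, reads every 60 s) after 15 min enzyme–compound preincubation with 2 nM EndoIV in pH 7.5 Tris buffer with MgCl2, DTT and Tween-20; concentration-response format.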

[23] = qHTS for differential inhibitors of proliferation of Plasmodium falciparum line 7G8 (AID 1815);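 also: potency is read from the fitted curve at half-maximal effect; parasite growth measured after three days of incubation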
[24] = qHTS for differential inhibitors of proliferation of Plasmodium falciparum line Dd2 (AID 1882); settings: Potency: Plasmodium falciparum Dd2 proliferation inhibition;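 also: plate controls were DMSO vehicle for no effect and 0.29 µM artemisinin for full effect; nearly all actives have a fitted effect of over 65% in size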
In short: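 SYBR Green DNA fluorescence (ex 485, em 535 nm) after overnight lysis quantifies parasite growth; compound exposure lasted 72 h at 37 C on infected red cells at 2.5% hematocrit, 0.3% parasitemia (final). Artemisinin 0.29 uM and vehicle wells define normalization.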

[25] = qHTS for differential inhibitors of proliferation of Plasmodium falciparum line W2 (AID 1883); settings: Potency: Plasmodium falciparum W2 proliferation inhibition;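 also: potency is read from the fitted curve at half-maximal effect; parasites grown with compound for 72 h before lysis and staining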
[26] = qHTS Assay for Modulators of Human Peripheral Myelin Protein 22 (PMP22) Expression/Activity (AID 1967; active = well fitted curve in the direction sought with a large enough effect in the signal ratio; the % refers to the signal ratio;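 also: 0% = untreated cells and 100% end not stated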)
In short: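 Readout is the corrected green/red luminescence ratio after 24 h compound exposure, normalised to untreated cells (0%). Engineered MSC80 mouse Schwann cells express green luciferase from the mouse Pmp22 promoter and red luciferase from EF-alpha as internal control.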

[27] = biological target: Ferritin light chain (Equus caballus) (UniProt P02791); assay: qHTS Validation Assay for Identification of Novel General Anesthetics (AID 2323); also: % is scaled to controls: 0 for no effect and ±100 for the full control effect
Sequence of Ferritin light chain (Equus caballus) (P02791 2-175 limits assumed): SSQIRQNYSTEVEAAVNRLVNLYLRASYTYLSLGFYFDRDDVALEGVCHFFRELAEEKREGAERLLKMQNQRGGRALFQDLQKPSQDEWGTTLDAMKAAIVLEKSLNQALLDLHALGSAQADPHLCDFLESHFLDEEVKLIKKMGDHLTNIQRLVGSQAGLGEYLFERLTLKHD
In short: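 Competitive displacement of the profluorescent anesthetic 1-AMA (50% saturated, PBS) from 10 uM apoferritin, 10 min, room temperature. Activity is normalized 380/535 nm fluorescence; concentration-response fitted with a four-parameter Hill equation.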

[28] = biological target: ATP-dependent DNA helicase Q1 (Homo sapiens) (UniProt P46063); assay: qHTS Validation Assay for Inhibitors of RecQ-Like Dna Helicase 1 (RECQ1) (AID 2353);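 also: plate controls were DMSO vehicle for no effect and enzyme-free control for full effect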
Sequence of ATP-dependent DNA helicase Q1 (Homo sapiens) (P46063 whole entry, looked up): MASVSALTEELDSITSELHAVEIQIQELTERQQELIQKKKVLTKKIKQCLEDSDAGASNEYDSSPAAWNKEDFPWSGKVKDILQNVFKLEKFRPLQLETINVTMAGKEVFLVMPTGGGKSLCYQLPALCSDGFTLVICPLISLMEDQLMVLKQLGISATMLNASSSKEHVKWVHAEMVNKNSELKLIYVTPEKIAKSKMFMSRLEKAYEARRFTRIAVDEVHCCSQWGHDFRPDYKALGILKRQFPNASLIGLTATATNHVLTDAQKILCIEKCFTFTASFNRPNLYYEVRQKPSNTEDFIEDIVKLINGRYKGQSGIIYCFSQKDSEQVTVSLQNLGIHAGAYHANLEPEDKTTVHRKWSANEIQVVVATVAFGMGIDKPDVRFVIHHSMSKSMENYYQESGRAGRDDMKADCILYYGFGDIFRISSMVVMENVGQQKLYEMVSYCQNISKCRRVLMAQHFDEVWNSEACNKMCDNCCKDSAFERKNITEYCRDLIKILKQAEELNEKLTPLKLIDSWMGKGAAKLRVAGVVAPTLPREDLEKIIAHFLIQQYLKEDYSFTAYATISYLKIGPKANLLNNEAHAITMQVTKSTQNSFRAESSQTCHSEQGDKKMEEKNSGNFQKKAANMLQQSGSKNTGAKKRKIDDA
In short: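 RECQ1T1 50 nM; forked duplex (20 bp + 30-nt ss tails) 200 nM, ATP 2 mM final; pH 8.0, 2 mM MgCl2, 2.5 ug/ml poly(dI-dC); 15 min compound preincubation; discontinuous kinetic read over 2 h at RT.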

[29] = Validation screen for small molecules that induce DNA re-replication in MCF 10A normal breast cells (AID 463097); also: 0% is about no effect; nearly all actives have a fitted effect of over 60% in size
In short: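 Read-out is Hoechst total nuclear intensity by fluorescence scanning imager, flagging increased high-DNA-content nuclei. Compounds were incubated with MCF 10A cells for 48 hr (37 C, 5% CO2) before 40 min staining.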

[30] = Quantitative high throughput screen for delayed death inhibitors of the malarial parasite plastid, 96 hour incubation (AID 488745);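 also: luciferase-expressing P. falciparum in erythrocytes at 2% hematocrit and 0.1% parasitemia; % is scaled to controls: 0 for no effect and ±100 for the full control effect; nearly all actives have a fitted effect of over 70% in size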
In short: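 Readout is firefly luciferase luminescence from an integrated reporter in P. falciparum; lower signal marks inhibited growth. Cultures at 2% hematocrit and 0.1% parasitemia were treated with compound across two generations (96 h, 37 C, 5% CO2).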

[31] = biological target: M-phase phosphoprotein 8 (Homo sapiens) (UniProt Q99549); assay: qHTS Validation Assay for Inhibitors for MPP8 Chromodomain Interactions with Methylated Histone Tails (AID 488949);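 also: AlphaScreen signal from MPP8 chromodomain bound to biotinylated H3K9me3 peptide; top concentration of the series differs between compounds; % is scaled to controls: 0 for no effect and ±100 for the full control effect; nearly all actives have a fitted effect of over 55% in size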
Sequence of M-phase phosphoprotein 8 (Homo sapiens) (Q99549 whole entry, looked up): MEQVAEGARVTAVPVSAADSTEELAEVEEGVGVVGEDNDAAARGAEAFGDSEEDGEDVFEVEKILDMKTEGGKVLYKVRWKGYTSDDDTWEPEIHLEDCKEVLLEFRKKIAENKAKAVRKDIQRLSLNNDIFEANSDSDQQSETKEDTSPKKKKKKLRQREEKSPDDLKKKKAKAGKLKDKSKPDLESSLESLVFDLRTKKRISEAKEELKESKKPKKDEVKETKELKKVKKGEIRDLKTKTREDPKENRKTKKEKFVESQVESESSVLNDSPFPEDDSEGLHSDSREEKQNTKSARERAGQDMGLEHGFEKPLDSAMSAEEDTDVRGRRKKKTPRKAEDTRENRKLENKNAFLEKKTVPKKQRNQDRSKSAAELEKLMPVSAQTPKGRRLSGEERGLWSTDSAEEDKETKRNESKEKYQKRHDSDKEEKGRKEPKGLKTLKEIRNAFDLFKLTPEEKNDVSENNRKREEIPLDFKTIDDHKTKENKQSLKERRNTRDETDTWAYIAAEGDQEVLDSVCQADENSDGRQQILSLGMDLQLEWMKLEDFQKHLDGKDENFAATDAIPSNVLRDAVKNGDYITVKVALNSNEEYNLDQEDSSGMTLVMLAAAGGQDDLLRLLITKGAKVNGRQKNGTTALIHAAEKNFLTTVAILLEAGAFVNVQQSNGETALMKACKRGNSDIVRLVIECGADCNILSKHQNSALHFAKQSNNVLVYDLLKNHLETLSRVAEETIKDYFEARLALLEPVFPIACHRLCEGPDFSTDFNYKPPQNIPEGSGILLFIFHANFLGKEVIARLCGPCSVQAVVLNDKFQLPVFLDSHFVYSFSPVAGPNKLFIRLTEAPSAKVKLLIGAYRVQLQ
In short: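 AlphaScreen proximity signal from streptavidin donor and Ni-chelate acceptor beads (10 ug/mL each) reported binding of MPP8 to trimethyl-K9 H3(1-18) peptide, both at 50 nM. The complex formed 30 min before a 30 min compound exposure at room temperature, in PBS pH 7.4.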

[32] = biological target: Thyrotropin-releasing hormone receptor (Homo sapiens) (UniProt P34981); assay: qHTS for Small Molecule Agonists and Allosteric Enhancers of Human TRH Receptor: Validation Screen for Agonists (AID 493127;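 active = calcium activation more than 3 SD above the typical response in the agonist read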;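 also: intracellular calcium rise by fluo-8 fluorescence before TRH EC20 addition; 0% is about no effect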); settings: TRH receptor agonist cell assay; at 2 µM; hits give high values
In short: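 Compounds are added by online pintool to dye-loaded TRHR cells while fluorescence is recorded every second. A rise in calcium signal during the agonist read marks activation; a later 10 nM TRH addition (EC20) serves the separate enhancer mode.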

[33] = biological target: Galactokinase (Homo sapiens) (UniProt P51570); assay: qHTS Validation Assay for Inhibitors of Human Galactokinase (GALK) (AID 493189); also: 0% is about no effect
In short: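 Inhibition was measured as remaining ATP, detected by luciferase luminescence after a 1 h room-temperature reaction. Final conditions: 5 nM GALK, 100 uM galactose, 35 uM ATP, pH 8.0 HEPES buffer.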

[34] = Validation screen for small molecules that induce DNA re-replication in SW480 colon adenocarcinoma cells (AID 504364); also: 0% is about no effect
In short: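 Image-based qHTS: compounds were incubated with SW480 cells for 48 hr, nuclei stained with Hoechst, and per-nucleus fluorescence intensity scanned to flag cells with excess DNA content.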

CCCC(=O)NCCc1c2n(c3ccc(OC)cc13)Cc1ccccc1-2
active: Potency [2] 2.51 µM | Potency [9] 1.26 µM | Potency [10] 2.51 µM | Potency [12] 0.398 µM | Potency [23] 11.2 µM | Potency [25] 7.08 µM
inactive: activity change, negative = inhibition [1] -34.8% [at 38 µM] | activity change, negative = inhibition [3] -10.2% [at 38 µM] | Potency [4] > 46 µM | Potency [5] > 46 µM | outcome [6] | Potency [7] | outcome [8] | Potency [11] | outcome [13] | Potency [14] | Potency [15] | Potency [16] | outcome [17] | outcome [18] | outcome [19] | outcome [20] | Potency [21] | outcome [22] | Potency [24] | outcome [26] | outcome [27] | Potency [28] | outcome [29] | Potency [30] | Potency [31] | activation [32] -7.06% | outcome [33] | outcome [34]
